Values joined by “and” are separate entries in the source; they are usually repeats but may differ in a detail not shown here. Equal values may be shown once. Records with an inconclusive call do not appear. Entries that show only a call come without a potency. A structure can be active in one record and inactive in another. Active and inactive are the calls of the source. Calls follow the shape of the dose curve; as a rule, active = well fitted curve in the direction sought with a large enough effect in the repeat runs; inconclusive = weak or mixed curves; inactive = no such curve, though single readings can be large; an effect the other way counts as inactive or inconclusive.
Assays:
[1] = Caspase-3/7 induction in CHO-K1 cells by small molecules, qHTS cell viability counter screen (AID 1346979); also: nearly all actives have a fitted effect of over 35% in size; also: potency is read from the fitted curve at half-maximal effect
How it was run: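 Following a 5hr settling period, CHO-K1 cells at 1,500 per well received DMSO-dissolved compounds. Cell viability was quantified 16hr later by CellTiter-Fluor fluorescence, measured after 1hr with reagent at 37C.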

[2] = Caspase-3/7 induction in CHO-K1 cells by small molecules, qHTS assay (AID 1346980); also: nearly all actives have a fitted effect of over 15% in size
How it was run: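 Wild-type cells were seeded at 1,500 per well and settled 5 hr at 37 C, 5% CO2, then exposed to DMSO-dissolved compounds for 17 hr. Caspase-Glo 3/7 reagent was added, and luminescence was read after 30min at room temperature.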

[3] = Caspase-3/7 induction in HepG2 cells by small molecules, qHTS cell viability counter screen (AID 1346981); also: nearly all actives have a fitted effect of over 30% in size; also: potency is read from the fitted curve at half-maximal effect
How it was run: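 Wild-type HepG2 cells (2,000/well) were allowed to settle for 5 hr at 37 C, 5% CO2, then dosed with compounds in DMSO by pin transfer. After 16 hr at 37 C, CellTiter-Fluor was added and fluorescence read 1 hr later.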

[4] = target: Voltage-gated inwardly rectifying potassium channel KCNH2 (Homo sapiens) (UniProt Q12809); experiment: Human Ether-a-go-go-Related Gene (hERG) channel small molecule antagonists: fluorescence cell-based qHTS assay (AID 1671200); also: nearly all actives have a fitted effect of over 50% in size; also: potency is read from the fitted curve at half-maximal effect
How it was run: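 In this thallium-flux screen, overnight-cultured U2OS cells bearing the channel are dye-loaded in darkness for an hour, rested 10 min at room temperature, and then monitored kinetically at 480/540 nm for two minutes post-stimulus.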

[5] = target: Cytochrome P450 2C9 (Homo sapiens) (UniProt P11712); experiment: Cytochrome P450 Family 2 Subfamily C Member 9 (CYP2C9) small molecule antagonists: luciferase reporter qHTS assay (AID 1671198); also: nearly all actives have a fitted effect of over 50% in size; also: potency is read from the fitted curve at half-maximal effect
How it was run: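 CYP2C9 activity was measured with a P450-Glo proluciferin substrate. Enzyme–substrate mix was held with compound for 10 min at room temperature, then NADPH regeneration solution was added for 1 h at 37C. Luciferin product was read as luminescence.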

[6] = target: Cytochrome P450 1A2 (Homo sapiens) (UniProt P05177); experiment: Cytochrome P450 Family 1 Subfamily A Member 2 (CYP1A2) small molecule antagonists: luciferase reporter qHTS assay (AID 1671199); also: nearly all actives have a fitted effect of over 50% in size; also: potency is read from the fitted curve at half-maximal effect
How it was run: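 Human CYP1A2 activity measured with a P450-Glo proluciferin substrate; compounds in DMSO preincubated 10 min at room temperature with enzyme-substrate mix, then NADPH regeneration system added for 1 h. Luciferin detection reagent, 20 min, luminescence read.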

[7] = target: Cytochrome P450 3A4 (Homo sapiens) (UniProt P08684); experiment: Cytochrome P450 Family 3 Subfamily A Member 4 (CYP3A4) small molecule antagonists: luciferase reporter qHTS assay (AID 1671201); also: nearly all actives have a fitted effect of over 50% in size; also: potency is read from the fitted curve at half-maximal effect
How it was run: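 CYP3A4 activity was followed with a P450-Glo proluciferin substrate. Test compounds in DMSO were preincubated 10 min; NADPH regeneration then ran 1 h, and light output was read 20 min after detection reagent.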

[8] = target: Nuclear receptor subfamily 1 group I member 2 (Homo sapiens) (UniProt O75469); experiment: Human pregnane X receptor (PXR) small molecule agonists, qHTS assay (AID 1346982); also: nearly all actives have a fitted effect of over 35% in size; also: potency is read from the fitted curve at half-maximal effect
How it was run: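 PXR-Luc HepG2 cells (CYP3A4 promoter-driven luciferase) were seeded in medium with 5% charcoal-stripped FBS, left 5 hr at 37 C, then exposed to compounds in DMSO for 24 hr. Luminescence was read after ONE-Glo addition.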

[9] = target: Cytochrome P450 2D6 (Homo sapiens) (UniProt P10635); experiment: Cytochrome P450 Family 2 Subfamily D Member 6 (CYP2D6) small molecule antagonists: luciferase reporter qHTS assay (AID 1671196); also: nearly all actives have a fitted effect of over 50% in size; also: potency is read from the fitted curve at half-maximal effect
How it was run: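 CYP2D6 enzyme–substrate mix was held with compound for 10 min at room temperature, then NADPH regeneration solution was added and the reaction ran 1 h at room temperature. Luciferin product was detected by luminescence after 20 min with detection reagent.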

[10] = target: Cytochrome P450 2C19 (Homo sapiens) (UniProt P33261); experiment: Cytochrome P450 Family 2 Subfamily C Member 19 (CYP2C19) small molecule antagonists: luciferase reporter qHTS assay (AID 1671197); also: nearly all actives have a fitted effect of over 65% in size; also: potency is read from the fitted curve at half-maximal effect
How it was run: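 Inhibition of CYP2C19 was scored from loss of luminescence in a P450-Glo proluciferin substrate assay, NADPH-started and run 1 h at 37C, with ketoconazole as positive control.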

[11] = target: Nuclear receptor subfamily 1 group I member 2 (Rattus norvegicus) (UniProt Q9R1A7); experiment: Rat pregnane X receptor (rPXR) activation by small molecules, qHTS assay (AID 1346983); conditions: rPXR luciferase reporter cells, One-Glo luminescence, 24 h; max activation: stronger effect = higher value; also: nearly all actives have a fitted effect of over 20% in size; also: potency is read from the fitted curve at half-maximal effect
How it was run: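 Cell-based rPXR luciferase reporter assay, 2,000 cells per well, rested 5hr at 37 C before compound addition in DMSO, then 24 hr at 37 C. One-Glo reagent was added and luminescence read after 30 min at room temperature.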

[12] = target: Nuclear receptor subfamily 1 group I member 2 (Homo sapiens) (UniProt O75469); experiment: Human pregnane X receptor (PXR) activation by small molecules, qHTS assay (AID 1346985); also: nearly all actives have a fitted effect of over 40% in size
How it was run: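 DPX-2 cells (HepG2 co-transfected with a PXR response element and a CYP3A4-promoter luciferase construct) were seeded at 2,000 per well, rested 5 hr at 37C, then exposed to DMSO-dissolved compounds for 24 hr. Activation was read as luciferase luminescence.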

Sequence of Cytochrome P450 3A4 (Homo sapiens) (P08684 whole entry, looked up): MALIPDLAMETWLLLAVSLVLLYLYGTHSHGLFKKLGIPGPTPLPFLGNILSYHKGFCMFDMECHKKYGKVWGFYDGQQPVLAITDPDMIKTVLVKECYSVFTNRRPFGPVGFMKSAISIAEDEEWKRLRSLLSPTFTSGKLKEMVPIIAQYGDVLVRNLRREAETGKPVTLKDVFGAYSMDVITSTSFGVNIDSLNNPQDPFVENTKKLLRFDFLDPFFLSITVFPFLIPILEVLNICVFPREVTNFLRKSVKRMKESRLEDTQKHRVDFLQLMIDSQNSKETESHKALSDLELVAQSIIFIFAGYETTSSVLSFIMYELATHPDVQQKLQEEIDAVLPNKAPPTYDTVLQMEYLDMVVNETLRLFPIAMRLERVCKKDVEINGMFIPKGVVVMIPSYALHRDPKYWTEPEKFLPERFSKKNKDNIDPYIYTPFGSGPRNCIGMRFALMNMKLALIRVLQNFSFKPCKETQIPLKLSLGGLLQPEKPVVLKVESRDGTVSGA
Sequence of Cytochrome P450 2C9 (Homo sapiens) (P11712 whole entry, looked up): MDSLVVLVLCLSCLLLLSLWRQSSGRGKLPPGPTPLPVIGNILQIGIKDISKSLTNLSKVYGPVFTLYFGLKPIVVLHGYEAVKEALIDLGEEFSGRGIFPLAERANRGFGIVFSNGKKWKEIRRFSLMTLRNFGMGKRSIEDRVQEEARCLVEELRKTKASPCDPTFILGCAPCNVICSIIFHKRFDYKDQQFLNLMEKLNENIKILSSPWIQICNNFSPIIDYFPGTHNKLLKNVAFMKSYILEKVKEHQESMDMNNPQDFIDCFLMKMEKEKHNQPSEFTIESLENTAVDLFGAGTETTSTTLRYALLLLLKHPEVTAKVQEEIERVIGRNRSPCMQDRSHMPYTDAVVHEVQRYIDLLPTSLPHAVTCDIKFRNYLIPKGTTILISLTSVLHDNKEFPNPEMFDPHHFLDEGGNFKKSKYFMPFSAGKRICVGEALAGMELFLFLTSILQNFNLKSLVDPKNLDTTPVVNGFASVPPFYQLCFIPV
Sequence of Nuclear receptor subfamily 1 group I member 2 (Rattus norvegicus) (Q9R1A7 whole entry, looked up): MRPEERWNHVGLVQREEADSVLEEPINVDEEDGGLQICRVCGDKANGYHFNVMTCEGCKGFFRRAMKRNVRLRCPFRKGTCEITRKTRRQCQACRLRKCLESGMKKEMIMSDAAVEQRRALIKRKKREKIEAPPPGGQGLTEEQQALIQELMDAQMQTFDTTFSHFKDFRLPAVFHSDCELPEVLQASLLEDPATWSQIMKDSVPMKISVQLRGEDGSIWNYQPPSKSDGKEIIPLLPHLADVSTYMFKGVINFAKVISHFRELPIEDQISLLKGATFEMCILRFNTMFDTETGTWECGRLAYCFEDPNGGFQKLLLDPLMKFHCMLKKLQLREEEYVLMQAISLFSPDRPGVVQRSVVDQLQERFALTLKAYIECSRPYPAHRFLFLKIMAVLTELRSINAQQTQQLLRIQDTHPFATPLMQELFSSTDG
Sequence of Nuclear receptor subfamily 1 group I member 2 (Homo sapiens) (O75469 whole entry, looked up): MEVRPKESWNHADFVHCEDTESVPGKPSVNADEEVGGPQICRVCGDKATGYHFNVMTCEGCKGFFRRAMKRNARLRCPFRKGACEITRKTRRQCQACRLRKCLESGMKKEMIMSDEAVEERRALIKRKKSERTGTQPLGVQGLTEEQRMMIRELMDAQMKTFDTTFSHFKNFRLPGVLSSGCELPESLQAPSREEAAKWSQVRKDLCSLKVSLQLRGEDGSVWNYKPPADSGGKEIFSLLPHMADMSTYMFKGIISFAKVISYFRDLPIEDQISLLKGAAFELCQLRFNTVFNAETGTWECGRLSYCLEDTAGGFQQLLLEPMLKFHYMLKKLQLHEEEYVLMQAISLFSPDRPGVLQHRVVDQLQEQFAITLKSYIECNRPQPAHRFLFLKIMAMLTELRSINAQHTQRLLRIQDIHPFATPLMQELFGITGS
Sequence of Voltage-gated inwardly rectifying potassium channel KCNH2 (Homo sapiens) (Q12809 whole entry, looked up): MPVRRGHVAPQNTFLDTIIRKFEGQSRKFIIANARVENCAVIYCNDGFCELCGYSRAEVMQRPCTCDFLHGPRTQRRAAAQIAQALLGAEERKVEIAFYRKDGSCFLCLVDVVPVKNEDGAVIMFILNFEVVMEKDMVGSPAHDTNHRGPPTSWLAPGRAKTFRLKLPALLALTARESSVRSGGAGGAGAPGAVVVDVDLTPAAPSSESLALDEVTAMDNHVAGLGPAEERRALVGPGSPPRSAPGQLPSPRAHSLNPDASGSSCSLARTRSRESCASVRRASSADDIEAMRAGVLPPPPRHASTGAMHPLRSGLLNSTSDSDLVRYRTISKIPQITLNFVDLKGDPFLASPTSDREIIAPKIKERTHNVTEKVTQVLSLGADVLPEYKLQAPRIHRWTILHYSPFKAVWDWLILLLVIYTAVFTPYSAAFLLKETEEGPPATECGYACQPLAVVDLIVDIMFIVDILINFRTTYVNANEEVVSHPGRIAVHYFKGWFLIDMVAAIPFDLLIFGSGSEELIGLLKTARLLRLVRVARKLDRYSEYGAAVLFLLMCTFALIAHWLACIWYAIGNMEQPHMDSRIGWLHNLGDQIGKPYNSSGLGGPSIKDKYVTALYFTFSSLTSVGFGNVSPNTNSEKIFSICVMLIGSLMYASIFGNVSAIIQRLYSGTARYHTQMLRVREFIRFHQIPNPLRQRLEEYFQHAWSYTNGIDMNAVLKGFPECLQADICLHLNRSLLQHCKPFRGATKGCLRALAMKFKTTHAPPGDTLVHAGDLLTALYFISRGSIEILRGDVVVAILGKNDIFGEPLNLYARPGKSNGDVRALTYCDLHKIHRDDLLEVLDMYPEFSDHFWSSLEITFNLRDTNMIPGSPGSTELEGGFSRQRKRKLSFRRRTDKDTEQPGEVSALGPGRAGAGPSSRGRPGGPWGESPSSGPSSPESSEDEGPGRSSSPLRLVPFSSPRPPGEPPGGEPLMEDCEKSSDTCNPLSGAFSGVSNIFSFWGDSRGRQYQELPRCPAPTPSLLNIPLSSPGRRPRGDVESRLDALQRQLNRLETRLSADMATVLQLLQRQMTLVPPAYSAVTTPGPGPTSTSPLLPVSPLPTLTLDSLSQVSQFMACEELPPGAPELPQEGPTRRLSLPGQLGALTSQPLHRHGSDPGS
Sequence of Cytochrome P450 2C19 (Homo sapiens) (P33261 whole entry, looked up): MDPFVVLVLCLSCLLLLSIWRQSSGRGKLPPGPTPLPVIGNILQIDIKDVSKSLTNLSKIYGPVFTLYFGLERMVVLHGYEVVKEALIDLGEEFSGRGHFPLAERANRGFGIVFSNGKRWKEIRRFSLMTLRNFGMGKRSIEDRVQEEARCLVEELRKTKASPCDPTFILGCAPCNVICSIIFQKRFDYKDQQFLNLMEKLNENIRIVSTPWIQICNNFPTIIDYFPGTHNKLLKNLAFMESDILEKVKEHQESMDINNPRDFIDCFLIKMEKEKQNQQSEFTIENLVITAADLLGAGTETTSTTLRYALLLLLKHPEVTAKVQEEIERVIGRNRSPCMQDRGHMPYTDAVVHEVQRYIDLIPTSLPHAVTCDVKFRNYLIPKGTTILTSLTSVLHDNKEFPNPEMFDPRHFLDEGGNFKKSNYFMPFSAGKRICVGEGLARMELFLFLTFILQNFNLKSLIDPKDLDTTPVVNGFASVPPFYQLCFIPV
Sequence of Cytochrome P450 1A2 (Homo sapiens) (P05177 whole entry, looked up): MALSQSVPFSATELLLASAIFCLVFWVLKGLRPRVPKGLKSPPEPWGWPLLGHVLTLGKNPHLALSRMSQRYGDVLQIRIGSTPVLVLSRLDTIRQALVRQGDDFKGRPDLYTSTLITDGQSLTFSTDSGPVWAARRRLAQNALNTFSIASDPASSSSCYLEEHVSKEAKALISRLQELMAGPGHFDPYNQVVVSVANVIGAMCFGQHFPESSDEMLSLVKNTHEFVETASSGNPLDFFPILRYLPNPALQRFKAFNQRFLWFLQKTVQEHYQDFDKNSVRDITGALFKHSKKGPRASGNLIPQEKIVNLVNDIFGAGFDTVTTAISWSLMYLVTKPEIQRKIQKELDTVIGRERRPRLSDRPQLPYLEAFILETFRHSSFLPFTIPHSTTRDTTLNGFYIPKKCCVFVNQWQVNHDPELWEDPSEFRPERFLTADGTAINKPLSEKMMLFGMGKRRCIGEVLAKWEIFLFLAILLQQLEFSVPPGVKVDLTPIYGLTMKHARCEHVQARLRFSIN
Sequence of Cytochrome P450 2D6 (Homo sapiens) (P10635 whole entry, looked up): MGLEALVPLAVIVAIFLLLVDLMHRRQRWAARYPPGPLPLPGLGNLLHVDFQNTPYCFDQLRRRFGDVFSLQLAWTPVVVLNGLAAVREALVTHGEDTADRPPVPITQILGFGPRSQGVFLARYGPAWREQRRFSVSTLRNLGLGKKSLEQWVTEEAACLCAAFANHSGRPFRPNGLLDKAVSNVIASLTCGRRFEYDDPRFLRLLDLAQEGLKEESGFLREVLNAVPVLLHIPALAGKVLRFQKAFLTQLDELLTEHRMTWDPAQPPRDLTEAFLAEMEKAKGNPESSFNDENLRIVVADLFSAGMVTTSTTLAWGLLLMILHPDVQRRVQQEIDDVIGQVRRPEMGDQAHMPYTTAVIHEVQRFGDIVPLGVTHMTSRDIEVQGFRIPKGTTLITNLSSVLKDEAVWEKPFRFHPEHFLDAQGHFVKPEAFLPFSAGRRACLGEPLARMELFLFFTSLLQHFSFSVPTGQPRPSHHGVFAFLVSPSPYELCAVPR

| SMILES | Potency [1] | Potency [2] | Potency [3] | Potency [4] | Potency [5] | Potency [6] | Potency [7] | Potency [8] | Potency [9] | Potency [10] | max activation [11] | Potency [11] | Potency [12] |
| --- | --- | --- | --- | --- | --- | --- | --- | --- | --- | --- | --- | --- | --- |
| Cc1cn[nH]c1 | inactive | inactive | inactive | inactive | – | – | – | – | – | – | – | – | – |
| CNC(=S)NN | 19.3 µM (active) | inactive | inactive | inactive | 39.9 µM (active) | 39.9 µM (active) | inactive | – | – | – | – | – | – |
| CCCCC(CC)COC(=O)c1ccc(O)cc1 (stereo not drawn) | 54.3 µM (active) and 61.1 µM (active) | inactive | – | – | 31.6 µM (active) and 35.6 µM (active) | 31.6 µM (active) and 35.6 µM (active) | 70.7 µM (active) | 24.2 µM (active) and 68.6 µM (active) | 79.4 µM (active) and 22.4 µM (active) | 11.2 µM (active) and 17.8 µM (active) | – | – | – |
| C=CC(C)C#N (stereo not drawn) | inactive | inactive | – | inactive | inactive | inactive | inactive | inactive | – | inactive | – | – | – |
| CC(C)(C)c1cc(/C=C2\SC(=N)NC2=O)cc(C(C)(C)C)c1O | 54.5 µM (active) | inactive | – | inactive | 1.78 µM (active) | – | 11.2 µM (active) | 30.6 µM (active) | – | 20 µM (active) | – | – | – |
| Nc1cc(Cl)c([N+](=O)[O-])cc1O | 68 µM (active) | inactive | – | inactive | 31.5 µM (active) | 19.9 µM (active) | – | 54 µM (active) | inactive | inactive | – | – | – |
| C[C@]12CC[C@H]3C(=CCc4cc(O)ccc43)[C@@H]1CCC2=O | 61.1 µM (active) | inactive | – | inactive | 35.6 µM (active) | 35.6 µM (active) | 20 µM (active) | 27.3 µM (active) | inactive | 31.7 µM (active) | – | – | – |
| CC1CNCC(C)O1 (stereo not drawn) | inactive | inactive | – | inactive | inactive | – | inactive | inactive | inactive | inactive | – | – | – |
| O=C(Nc1ccc(Cl)c(Cl)c1)c1cc(Cl)cc(Cl)c1O | 7.7 µM (active) | inactive | – | inactive | 11.2 µM (active) | 20 µM (active) | 17.8 µM (active) | 10.9 µM (active) | – | – | – | – | – |
| O=Cc1ccc(F)cc1 | inactive | inactive | inactive | inactive | inactive | inactive | inactive | – | 35.6 µM (active) | inactive | – | – | – |
| Cc1cccc(Br)c1 | inactive | inactive | inactive | inactive | 40.1 µM (active) | – | inactive | – | inactive | 35.8 µM (active) | – | – | – |
| C=CCCCCCCC=C | inactive | inactive | inactive | inactive | – | – | – | – | – | – | – | – | – |
| COc1cc(C(=O)NS(=O)(=O)c2ccccc2C)ccc1Cc1cn(C)c2ccc(NC(=O)OC3CCCC3)cc12 | inactive | inactive | inactive | inactive | 15.5 µM (active) | inactive | – | – | inactive | inactive | -0.0293% (inactive) | – | – |
| CC1CCCNC1 (stereo not drawn) | inactive | inactive | inactive | inactive | inactive | inactive | inactive | – | 39.1 µM (active) | inactive | – | – | – |
| C[C@H]1O[C@@H](O[C@H]2[C@@H](O)C[C@H](O[C@H]3[C@@H](O)C[C@H](O[C@H]4CC[C@@]5(C)[C@H](CC[C@@H]6[C@@H]5C[C@@H](O)[C@]5(C)[C@@H](C7=CC(=O)OC7)CC[C@]65O)C4)O[C@@H]3C)O[C@@H]2C)C[C@H](O)[C@@H]1O | inactive | inactive | inactive | inactive | – | – | – | – | – | – | -1.12% (inactive) | – | – |
| O=C1Nc2ccc(Cl)cc2[C@@](C#CC2CC2)(C(F)(F)F)O1 | 21.1 µM (active) | inactive | – | inactive | 15.5 µM (active) | 17.4 µM (active) | inactive | – | inactive | 11 µM (active) | – | 28.2 µM (active) | – |
| CC(C)=C1CC[C@@H](C)CC1=O | inactive | inactive | inactive | inactive | inactive | – | inactive | – | – | inactive | – | – | – |
| CCCCCCOc1ccc(O)cc1 | 61.1 µM (active) | inactive | – | inactive | 39.9 µM (active) | 39.9 µM (active) | – | 48.6 µM (active) | – | 20 µM (active) | – | – | – |
| CC(C)(c1cc(Br)c(O)c(Br)c1)c1cc(Br)c(O)c(Br)c1 | 60.9 µM (active) | – | inactive | inactive | 31.6 µM (active) and 35.5 µM (active) and 30 µM (active) | inactive | 56.2 µM (active) and inactive | 54.3 µM (active) and 60.9 µM (active) and 57.9 µM (active) | inactive | 22.4 µM (active) and 35.5 µM (active) | – | – | – |
| O[C@@H](c1cc(C(F)(F)F)nc2c(C(F)(F)F)cccc12)[C@H]1CCCCN1 | 26.6 µM (active) | – | – | – | inactive | – | – | inactive | – | – | -16.9% (inactive) | – | inactive |
| O=C(Nc1ccc(Cl)cc1)Nc1ccc(Cl)c(C(F)(F)F)c1 | 11.9 µM (active) | – | 29.8 µM (active) | inactive | 13.8 µM (active) | 25.7 µM (active) | inactive | 9.44 µM (active) | – | 17.4 µM (active) | – | – | – |
| Clc1ccc(C(Cn2ccnc2)OCc2ccsc2Cl)c(Cl)c1 (stereo not drawn) | 21.1 µM (active) | inactive | – | 9.52 µM (active) | 0.309 µM (active) | 4.56 µM (active) | – | – | 3.47 µM (active) | 0.347 µM (active) | – | – | – |
| O=Nc1ccc(NO)cc1 | 63.6 µM (active) | inactive | – | inactive | inactive | inactive | – | – | inactive | – | – | – | – |

Source: PubChem BioAssay (Tox21)
